PubChem BioAssay (NCATS)
Records with an inconclusive call do not appear. Unmarked numbers belong to inactive results. The source made the active and inactive calls. The call rests on the fitted dose curve; in most records, active means well fitted inhibition curve with a large enough effect; inconclusive means small, poorly fitted or top-dose-only effect; inactive means no such curve, though single readings can be large or run the other way.

Molecular target: Aldehyde dehydrogenase 1A1 (Homo sapiens) (UniProt P00352)
Assay: qHTS for Inhibitors of the Aldehyde Dehydrogenase Family (ALDH1A1) Confirmatory screens (AID 2061316); further: nearly all actives have a fitted effect of over 65% in size
Conditions: ALDH inhibition qHTS; series mostly up to 47.3 µM; activity change, negative = inhibition: at the top concentration
On the % scale 0 is the no-effect control and ±100 the full control effect; potency means the concentration at half of the fitted maximal effect.

SMILES	outcome	Potency	activity change, negative = inhibition [%]
O=C(O)c1ccc(-n2cccc2/C=C2\SC(=O)N(Cc3ccc(Br)cc3)C2=O)cc1	inactive		
N[C@@H](Cc1ccc(OS(=O)(=O)c2cccnc2)cc1)C(=O)N1CCN(c2ccccc2)CC1		10.1 µM (active)	
C/C=C/C=C/C(O)=C1/C(=O)[C@]2(C)C3/C(=C(O)/C=C/C=C/C)C(=O)C4(C)C1[C@]1(C)O[C@@]4(O)[C@@]3(C)O[C@@]12O		12.3 µM (active)	
N#Cc1ccc(CNc2nc(-c3ccccc3C(F)(F)F)nc3ccccc23)cc1		14.2 µM (active)	
COC(=O)c1ccc(O)c2ncc(-c3ccc(C(=O)N4CCNCC4)cc3)cc12			-39.7
O=C(O)c1ccc(S(=O)(=O)N[C@H](Cc2ccc(O)cc2)C(=O)O)cc1		10.1 µM (active)	
Cc1ccc2nc3sc(C(=O)Nc4ccncc4)cc3cc2c1		14.2 µM (active)	
NC(=O)C1CCN(c2nc(-c3ccccc3N)cs2)CC1		12.7 µM (active)	
CN(Cc1ccco1)c1ncnc2ccc(-c3ccoc3)cc12		12.7 µM (active)	
COc1cccc(CNc2ccc(S(=O)(=O)Nc3ccc(C)nc3)cc2)c1O	inactive		
O=C(OCC#CCSc1nnc(-c2cccc3ccccc23)o1)c1ccc(Br)cc1			2.23
NC(=O)C1CCN(c2nc(-c3ccccc3[N+](=O)[O-])cs2)CC1		5.04 µM (active)	
CNc1sc(-c2cccc3ccccc23)nc1C(=O)OC		14.2 µM (active)	
Cc1ccc(-n2c(C)cc(-c3nnc4n3CCCCC4)c2C)cc1		20.1 µM (active)	
CC(=O)c1cccc(-c2csc(N3CCC(C(N)=O)CC3)n2)c1		5.65 µM (active)	
COc1ccc(C2Nc3ccccc3C(=O)N2Cc2ccccc2OC)cc1COc1ccc(NC(C)=O)cc1 (stereo unspecified)		22.5 µM (active)	
O=C(O)c1ccc(O)c2ncc(-c3ccc(C(=O)N4CCNCC4)cc3)cc12			-29
CC(=O)C1CCN(c2ncc(-c3cccc(N(C)C)c3)s2)CC1		10.1 µM (active)	
OCc1ccc(-c2ccc3ncnc(NCCc4cnc[nH]4)c3c2)o1		10.1 µM (active)	
CC(=O)N1CCc2cc(-c3nc(NC(=O)Cc4ccc5c(c4)OCO5)sc3C)ccc21		10.1 µM (active)	
COc1ccc(C2Nc3ccccc3C(=O)N2C2CCCC2)cc1COc1ccc(NC(C)=O)cc1 (stereo unspecified)		20.1 µM (active)	
